LAP4 TOR yeast = modulators of LAP4-GFP expression in yeast, primary screen, S. cerevisiae, multiplex flow cytometry, MLPCN library; 3 h; median GFP as percent of DMSO wells; GFP response vs DMSO, % at 10 µM; actives 0.34% (n = 320,000);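 active = GFP response vs DMSO above a set limit, about the screen mean plus 3 SD, cut at about 150% in these data; inconclusive = under 70 cell events counted for the yeast strain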
CIT2-GFP yeast = modulators of CIT2-GFP expression in yeast, primary screen, S. cerevisiae, GFP fusion, multiplex flow cytometry, MLPCN library | actives 0.065% (n = 320,000) | S. cerevisiae CIT2-GFP strain, 3 h; 100 means same as DMSO wells | AID 2029, 2009 | GFP response vs DMSO, % at 10 µM;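 active = GFP response relative to DMSO above a set limit, near the screen mean plus 3 SD, cut at about 150% in these data; inconclusive = Fewer than 70 cells measured for a yeast strain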;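 note: ratio of well median GFP fluorescence to mean of DMSO wells on the plate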
RPL19A TOR yeast = RPL19A-GFP expression modulators in yeast, primary screen, cell-based, S. cerevisiae, multiplex flow cytometry, MLPCN | S. cerevisiae RPL19A-GFP strain, 3 h; stronger effect = lower value | percent response vs DMSO, % at 10 µM | actives 0.3% (n = 330,000) | AID 2025, 2009;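 active = percent response vs DMSO below 50%; inconclusive = fewer than 70 events counted for the yeast strain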;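 note: median channel GFP fluorescence of the barcoded RPL19A-GFP strain; lower means less RPL19A-GFP as with rapamycin TOR inhibition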
MEP2-GFP yeast = modulators of MEP2-GFP levels in yeast, primary screen, S. cerevisiae, multiplex flow cytometry, MLPCN library; S. cerevisiae MEP2-GFP strain, 3 h; 100% = DMSO control level; GFP response vs DMSO, % at 10 µM; actives 0.51% (n = 330,000); AID 2016, 2009;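 active = GFP response versus DMSO above a set limit, roughly screen mean plus 3 SD, cut at about 180% in these data; inconclusive = fewer than 70 cells counted for a yeast strain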;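 note: median GFP fluorescence of the barcode-gated MEP2-GFP cells per well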
AGP1-GFP MLPCN = modulators of AGP1-GFP expression in yeast TOR pathway, primary screen, cell-based, multiplex flow cytometry, S. cerevisiae, MLPCN library. 3 h; GFP as percent of DMSO wells. GFP response vs DMSO, % at 10 µM. actives 0.02% (n = 320,000);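 active = GFP response relative to DMSO above a set limit, near screen average plus 3 SD, cut at about 150% in these data; inconclusive = fewer than 70 cells counted for the yeast strain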;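 note: median GFP channel fluorescence of the gated AGP1 strain per well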
Large screens that a line does not name were inactive; ! = not confirmed by another sample; [ ] = dose if it differs, or a comment. Only some compounds are listed: those with a hit (about 0.93% of all), similar ones and a draw of the others.

COc1ccc(-c2sc(C(=O)c3ccc(Cl)cc3Cl)cc2CC(=O)O)cc1	LAP4 TOR yeast 158
COc1ccc(-n2ncc3c(N4CCC(C(N)=O)CC4)ncnc32)cc1	none
c1ccc2c(c1)ccc1ncccc12	none
CC(C)CCN(C(=S)Nc1cccc(C(F)(F)F)c1)C(C)c1ccccn1 (stereo unspecified)	none
O=C1Nc2ccc(Br)cc2/C1=C/C1CC=CCC1 (stereo unspecified)	LAP4 TOR yeast 192
Cc1ccc(Cl)cc1NC(=O)c1ccccc1OCC(=O)N1CCOCC1	none (no result: CIT2-GFP yeast)
Cc1cc(Cl)ccc1N=c1ssnc1Cl	LAP4 TOR yeast 157
Cc1ccc(-c2nn(C(C)(C)C)c3ncnc(NS(=O)(=O)c4ccc([N+](=O)[O-])cc4)c23)cc1	none
C/C(=N\NS(=O)(=O)c1ccc(C)c([N+](=O)[O-])c1)c1ccc2c(c1)OCO2	none
COC(=O)c1ccc(CSc2nnc(NC(=O)c3cc4c(s3)CCCC4)s2)cc1	none
O=c1[nH]c2c(=O)[nH]cnc2nc1-c1ccccc1	MEP2-GFP yeast 204 (no result: LAP4 TOR yeast, CIT2-GFP yeast, AGP1-GFP MLPCN)
CCC(=O)NC(=S)NNC(=O)c1ccc(OC)cc1	none
COc1cc2cc(C(c3nnnn3C(C)(C)C)N3CCc4ccccc43)c(=O)[nH]c2cc1OC (stereo unspecified)	none
O=C(CSc1ccccn1)N/N=C/c1cc([N+](=O)[O-])ccc1O	CIT2-GFP yeast inconclusive, RPL19A TOR yeast 45[may fluoresce violet], MEP2-GFP yeast 277[may fluoresce violet], AGP1-GFP MLPCN inconclusive
Cc1ccc(NC(=O)CC2SC(=O)N(c3ccccc3)C2=O)cc1 (stereo unspecified)	LAP4 TOR yeast 153
Clc1ccc(-c2nnnn2-c2ccc(Cl)cc2)cc1	LAP4 TOR yeast 162, MEP2-GFP yeast 454
COc1ccc(OC)c(S(=O)(=O)N2CCC(C(=O)NC3CCCC3)CC2)c1	CIT2-GFP yeast inconclusive, RPL19A TOR yeast inconclusive, MEP2-GFP yeast 219[may fluoresce red and violet], AGP1-GFP MLPCN inconclusive
Nc1nc(Nc2cccc(Cl)c2)nc(NCCO)c1[N+](=O)[O-]	none
COCc1cc(C)n(CC(=O)Nc2ccccc2OC)c(=O)c1C#N	CIT2-GFP yeast inconclusive, RPL19A TOR yeast 48[may fluoresce violet], MEP2-GFP yeast 571[may fluoresce violet], AGP1-GFP MLPCN inconclusive
CSc1nc(C)c(CCOCc2ccccc2)c(=O)[nH]1	CIT2-GFP yeast inconclusive, MEP2-GFP yeast 233[may fluoresce violet], AGP1-GFP MLPCN inconclusive
COc1ccc(Br)cc1CN(C)C(=O)c1ccc2c(c1)NC(=O)C(C)S2 (stereo unspecified)	none
COc1ccc(NC(=O)C2CCN(S(=O)(=O)c3ccc(OC)c(OC)c3)CC2)c(OC)c1	MEP2-GFP yeast 179
CC[n+]1ccc(/C=C/c2c[nH]c3ccccc23)cc1	none
c1cnc2c(SCc3ccc(-c4nnco4)cc3)cccc2c1	MEP2-GFP yeast 195 (no result: RPL19A TOR yeast)
Cc1ccc(N=Cc2nc(-c3ccco3)oc2O)cc1	none
O=[N+]([O-])c1ccc(C2Nc3cccc4cccc(c34)N2)cc1	none
COc1ccc(CC(=O)Oc2ccc(C)cc2Br)cc1S(=O)(=O)N1CCOCC1	none
Nc1ccc(C(=O)O)c(O)c1	LAP4 TOR yeast 384![may fluoresce red], RPL19A TOR yeast inconclusive
COCCCNc1nc(N)c([N+](=O)[O-])c(Nc2cc(OC)ccc2OC)n1	none
CCN(C(=O)CSc1nnc(Nc2ccc(OC)cc2)s1)C1CCS(=O)(=O)C1 (stereo unspecified)	none
COc1ccccc1CNC(=O)C1CCC1	none
COc1ccc(-c2nc(N)n(C(C)=O)n2)cc1	RPL19A TOR yeast 48 (no result: AGP1-GFP MLPCN)
COc1ccc(OC)c(S(=O)(=O)N2CCC(C(=O)NC3CCCCCC3)CC2)c1	none
COc1ccc(OC)c(N=c2ssnc2Cl)c1	none
Cc1ccc(OC(=O)c2cc(C)nn2C(C)(C)C)cc1	none
CN1CCc2c(sc3c2C(=O)NC(/C=C\c2ccccc2)N3)C1 (stereo unspecified)	CIT2-GFP yeast inconclusive, MEP2-GFP yeast 673[may fluoresce violet]
CNC(=O)C(NC(=O)CNC(=O)c1ccc(Cl)cc1)C(C)(C)C (stereo unspecified)	none
COc1ccc(-c2nnc(SCC(=O)N(Cc3ccccc3)C(C)(C)C)o2)cc1OC	CIT2-GFP yeast inconclusive, RPL19A TOR yeast 10[may fluoresce violet], MEP2-GFP yeast inconclusive, AGP1-GFP MLPCN inconclusive
CS(=O)(=O)C1=NSC2=NC(=O)/C(=C\c3cccn3-c3ccccc3Cl)C(=N)N21	none
O=C(NN1C(=O)C2C3c4ccccc4C(c4ccccc43)C2C1=O)c1ccc(Cl)cc1 (stereo unspecified)	none
Cc1ccc2c(CN3CCN(Cc4ccc5c(c4)OCO5)CC3)cc(=O)oc2c1C	none
CCCCc1nc2sc3c(SCC(=O)NCc4ccco4)ncnc3c2c2c1CCC2	none
O=C1NC(=O)/C(=C\c2ccc(OCc3cccc(C(=O)O)c3)c(Cl)c2)N1	none
CSc1ccc(S(=O)(=O)NCC(=O)OCC(=O)N(C)CC(=O)Nc2ccccc2Cl)cc1[N+](=O)[O-]	none
COC(=O)c1ccccc1NC(=O)c1ccc(-c2cccc(Cl)c2)o1	CIT2-GFP yeast inconclusive, RPL19A TOR yeast 38[may fluoresce violet], MEP2-GFP yeast 324[may fluoresce violet] (no result: AGP1-GFP MLPCN)
COc1ccccc1CNC(=O)CCS(=O)(=O)c1cccc2nonc12	none
Cc1onc(-c2c(F)cccc2Cl)c1C(=O)NC(C)c1ccccc1 (stereo unspecified)	CIT2-GFP yeast inconclusive, MEP2-GFP yeast 195[may fluoresce violet]
O=Cc1c(Sc2ccccc2)nc2ccccn2c1=O	CIT2-GFP yeast inconclusive, MEP2-GFP yeast 223[may fluoresce violet], AGP1-GFP MLPCN inconclusive
O=C(Cn1c(=O)oc2cc(S(=O)(=O)N3CCCC3)ccc21)Nc1ccccc1Br	MEP2-GFP yeast 191
O=C(Cc1ccc(O)cc1)NC1CCCCCC1	LAP4 TOR yeast inconclusive, CIT2-GFP yeast inconclusive, RPL19A TOR yeast 42[may fluoresce violet], MEP2-GFP yeast inconclusive, AGP1-GFP MLPCN inconclusive
Cc1ccc(SC(CC(=O)c2ccc(F)cc2)C(=O)O)cc1 (stereo unspecified)	none
Cc1nc(Oc2ccccc2)c2oc3ccccc3c2n1	CIT2-GFP yeast inconclusive, MEP2-GFP yeast 430[may fluoresce violet], AGP1-GFP MLPCN inconclusive
CC(C)CNC(=O)c1nc(-c2ccccc2)n(-c2ccccc2)n1	CIT2-GFP yeast inconclusive, RPL19A TOR yeast 20[may fluoresce violet], MEP2-GFP yeast 515[may fluoresce violet], AGP1-GFP MLPCN inconclusive
COc1cccc(OCc2nnc(SCC(=O)OC3CCCCC3)n2C)c1	CIT2-GFP yeast inconclusive, MEP2-GFP yeast 228[may fluoresce violet], AGP1-GFP MLPCN inconclusive
CCOc1cc(N2CCOCC2)c(OCC)cc1NC(=O)c1ccc(-n2ccnc2)c([N+](=O)[O-])c1	none
CCC(=O)OC1(C)C(=O)C2=COC(c3ccc(OC)cc3)=CC2=C(Br)C1=O (stereo unspecified)	none
CCOc1ccc2oc(C(=O)NNC(=O)c3ccccc3O)c(C)c2c1	none
Cc1ccc(S(=O)(=O)NCC(=O)N(CC(=O)NCc2ccco2)Cc2ccc(F)cc2)cc1	CIT2-GFP yeast inconclusive, MEP2-GFP yeast 279[may fluoresce violet]
CCN(CC)C(=O)c1sc(NC(=O)c2ccc3c(c2)OCO3)c(C#N)c1C	CIT2-GFP yeast inconclusive, MEP2-GFP yeast 202[may fluoresce violet]
